PolyA inhibitor: inhibitors of polyadenylation in S. cerevisiae. S. cerevisiae SKY197-pL101 polyadenylation reporter, beta-gal luminescence; efflux-impaired pdr1/pdr3 knockout yeast; score 100 = 6 SD above DMSO. hit rate 0.02% among 300,000. activity score, % at 12 µM;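 active means lowest replicate activity score at least 50, where 100 means six control SD above control mean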;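 further: yeast exposed to compound for 9 h at 30 °C; higher score means more reporter readthrough which indicates perturbed polyadenylation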
PKA-R2B act: PKA-R2B complex activation | activation, % at 11.4 µM | PKA-R2B holoenzyme dissociation, Cy5-IP20 fluorescence polarization; R2B truncated from residue 108, S112A mutant; 0% DMSO only, 100% 113 µM cGMP | AID 504700 | hit rate 0.079% among 340,000 | P22694+P31323;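 active means activation above a cutoff set at the mean over all compounds plus 3 SD, cut at about 18% in these data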;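 further: higher means more holoenzyme dissociation and a rise in polarization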
Target sequence (P31323 whole entry, looked up, other chains not shown, the tested form may be a part): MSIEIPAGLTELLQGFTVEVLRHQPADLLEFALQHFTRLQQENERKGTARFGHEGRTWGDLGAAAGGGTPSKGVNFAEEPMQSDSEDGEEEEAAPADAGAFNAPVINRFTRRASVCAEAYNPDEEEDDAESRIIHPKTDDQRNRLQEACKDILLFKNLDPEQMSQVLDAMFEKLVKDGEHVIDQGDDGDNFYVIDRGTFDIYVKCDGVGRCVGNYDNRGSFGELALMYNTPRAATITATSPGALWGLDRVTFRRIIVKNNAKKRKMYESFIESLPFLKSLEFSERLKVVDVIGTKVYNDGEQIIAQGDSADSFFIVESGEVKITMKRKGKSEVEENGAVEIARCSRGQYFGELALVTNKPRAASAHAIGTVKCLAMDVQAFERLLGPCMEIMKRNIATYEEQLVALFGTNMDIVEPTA
Neddylation inh: inhibitors of human cullin neddylation; TR-FRET cullin neddylation, biochemical; calls only at 25 µM; hit rate 0.58% among 360,000; AID 651699; in the data active means inhibition above about 36%
PKA-R1A act: activators of PKA-R1A complex; P00514+P68181; PKA-R1A dissociation, Cy5-IP20 fluorescence polarization; scaled: DMSO 0%, 113 µM cGMP 100%; activation, % at 11.4 µM; hit rate 0.083% among 340,000; AID 504707;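 active means percent activation above the mean of all tested compounds plus 3 SD, cut at about 19% in these data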;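 further: higher means more PKAc released from R1A so a rise in polarization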
R2B FP artifact: fluorescence polarization artifact in PKA-R2B activator counter-screen. shares compounds with PKA-R2B act. FP artifact counterscreen. activation, % at 11.4 µM. hit rate 6% among 270; in the data active means activation above about 20%;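 further: Cy5 labelled IP20 peptide probe with compound but no PKA protein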
PKA-R2B act conf: PKA-R2B complex activation, confirmation | shares compounds with PKA-R2B act | fluorescence polarization | activation, % at 11.4 µM | hit rate 9% among 270 | AID 504797; in the data active means activation above about 19%
* hit, by the source's call. Hits are enriched below; roughly 0.72% of the tested compounds scored in any of these assays.

Screening CCCc1cc(=O)n2[nH]c(NCc3ccc(OC)c(OC)c3)nc2n1 returned PolyA inhibitor 24.4, PKA-R2B act -9.2, Neddylation inh inactive and PKA-R1A act -3.8.
For Cc1ccc(N=Cc2c(O)[nH]c3ccccc23)c([N+](=O)[O-])c1 the results were PolyA inhibitor 14.0, PKA-R2B act 19.4*, Neddylation inh inactive, PKA-R1A act 3.0, R2B FP artifact 2.9 and PKA-R2B act conf 0.7.
`NC(=O)Nc1ccc(Cl)cc1` gave PolyA inhibitor 8.0, PKA-R2B act 22.6*, Neddylation inh inactive, PKA-R1A act 1.9, R2B FP artifact -2.3 and PKA-R2B act conf 0.6.
CN1CCN(C(=O)/C(=C/c2ccc(N(C)C)cc2)NC(=O)c2ccccc2)CC1 was read as PolyA inhibitor 4.3, PKA-R2B act 20.3*, Neddylation inh inactive, PKA-R1A act -8.8, R2B FP artifact 6.3 and PKA-R2B act conf 3.6.
For CCn1cc(C2CC(=O)NC2=O)c2ccccc21 (stereo not given) the results were PolyA inhibitor -8.1, PKA-R2B act -4.3, Neddylation inh inactive and PKA-R1A act -6.3.
Screening CC1CN(C2CCCCC2)C(=S)NC1=O (stereo not given) returned PKA-R2B act -3.2, Neddylation inh inactive and PKA-R1A act -3.6.
For O=C(O)C(CC1CCCCC1)N1CCS(=O)(=O)CC1 (stereo not given) the results were PolyA inhibitor 20.0, PKA-R2B act -4.2, Neddylation inh inactive and PKA-R1A act 7.9.
For COc1ccccc1C(=O)NC(CCSC)C(=O)NCc1ccncc1 (stereo not given) the results were PKA-R2B act 21.1*, Neddylation inh inactive, PKA-R1A act 7.2, R2B FP artifact 0.1 and PKA-R2B act conf 1.4.
Screening COc1ccc(OCc2cccc(C(=O)O)c2)cc1 returned PolyA inhibitor 0.7, PKA-R2B act -10.7, Neddylation inh inactive and PKA-R1A act 13.0.
For CC(C)(C)NCC(=Cc1ccccc1)C(=O)c1ccccc1 the results were PKA-R2B act 1.1, Neddylation inh inactive and PKA-R1A act -0.6.
Screening Cc1c(/C(O)=C2\C(=O)C(=O)N(CCN(C)C)C2c2ccccc2)cnn1-c1ccccc1 (stereo not given) returned PolyA inhibitor -9.3, PKA-R2B act -6.6, Neddylation inh inactive and PKA-R1A act -5.5.
For Cc1n[nH]c(=S)n1/N=C/c1ccccc1 the results were PolyA inhibitor 8.7, PKA-R2B act -6.2, Neddylation inh inactive and PKA-R1A act 0.3.
`O=c1[nH]c2cc3c(cc2cc1CN(CCN1CCOCC1)C(=S)NCC1CCCO1)OCO3` (stereo not given) gave PolyA inhibitor 14.1, PKA-R2B act 0.4 and PKA-R1A act -0.9.
`Cc1ccc(CNC(=O)c2cc3c(=O)n4ccccc4nc3n(Cc3ccco3)c2=N)cc1` gave PolyA inhibitor 12.5, PKA-R2B act -14.1 and PKA-R1A act -7.3.
`CN(C)c1ccc(-c2nc3cnccn3c2Nc2ccc3c(c2)OCCO3)cc1` gave PolyA inhibitor 18.8, PKA-R2B act -2.1, Neddylation inh active and PKA-R1A act -0.6.
Screening O=C(c1ccc(Cl)cc1)[C@@H]1[C@@H]2C(=O)N(c3ccccc3)C(=O)[C@@H]2C2c3ccccc3C=NN21 (stereo not given in full) returned PolyA inhibitor 11.7, PKA-R2B act 25.8*, Neddylation inh inactive, PKA-R1A act -1.3, R2B FP artifact 4.2 and PKA-R2B act conf 0.0.
Screening Cc1cccc(C)c1NC(=O)c1csc([C@@H]2O[C@H](CO)[C@H](O)[C@H](O)[C@H]2O)n1 returned Neddylation inh inactive.
COc1cccc(NC(=O)C(=O)NCCCN2CCCC2=O)c1 was read as PolyA inhibitor -10.5, PKA-R2B act 20.3*, Neddylation inh inactive, PKA-R1A act 8.7, R2B FP artifact 2.3 and PKA-R2B act conf 1.7.
C/C(=C\C(=S)Nc1ccccc1)Nc1cccc2ccccc12 was read as PolyA inhibitor -18.3, PKA-R2B act -4.8, Neddylation inh active and PKA-R1A act 3.6.
For Cc1ccccc1-c1nnc(SCC(=O)NC2CCS(=O)(=O)C2)n1C (stereo not given) the results were PKA-R2B act 19.0*, Neddylation inh inactive, PKA-R1A act 8.5, R2B FP artifact 6.2 and PKA-R2B act conf 2.0.
Screening CCN1C/C(=C/c2cccc([N+](=O)[O-])c2)C(=O)/C(=C/c2cccc([N+](=O)[O-])c2)C1 returned PKA-R2B act 18.7*, Neddylation inh inactive, PKA-R1A act -3.9, R2B FP artifact 1.8 and PKA-R2B act conf 2.3.
